# Measured values: publication PMC7862700, “An all-to-all approach to the identification of sequence-specific readers for epigenetic DNA modifications on cytosine”
# What was measured:
# Assay in all cases: DAPPL (digital affinity profiling via proximity ligation, sequencing); 10 mM Tris-HCl pH 7.5, 50 mM NaCl, 1 mM DTT, 4% glycerol, room temperature, 30 min; GST-TFs on glutathione beads, 16-mer random dsDNA library, 0.1% formaldehyde crosslink after washing; high values mean tight binding
# [1] = molecular target: T1, FLI1 (Homo sapiens, UniProt Q01543 1-452); conditions: protein: recombinant; tags: N-terminal GST; dsDNA, one strand shown
# T1 sequence: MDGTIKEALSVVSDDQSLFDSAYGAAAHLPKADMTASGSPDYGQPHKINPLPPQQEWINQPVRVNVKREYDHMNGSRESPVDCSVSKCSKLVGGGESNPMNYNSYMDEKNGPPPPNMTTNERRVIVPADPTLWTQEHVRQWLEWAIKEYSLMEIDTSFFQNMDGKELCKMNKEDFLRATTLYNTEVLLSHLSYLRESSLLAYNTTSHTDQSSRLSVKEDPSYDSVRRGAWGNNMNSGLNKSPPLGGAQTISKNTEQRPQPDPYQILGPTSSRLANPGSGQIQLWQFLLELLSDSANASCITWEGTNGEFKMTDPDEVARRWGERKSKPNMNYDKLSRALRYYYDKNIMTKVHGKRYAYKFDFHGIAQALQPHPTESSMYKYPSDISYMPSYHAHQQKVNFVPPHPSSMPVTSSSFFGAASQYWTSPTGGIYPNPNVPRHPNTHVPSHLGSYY
# Method in brief: (§1)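 Human transcription factors fused to GST were expressed in yeast, captured on glutathione beads, given DNA barcodes and pooled with a GST-only negative control. Pools were incubated with 200 nmole of a 16-mer random double-stranded DNA library in Tris/NaCl/DTT/glycerol buffer at room temperature for 30 min. They were then washed, crosslinked with 0.1% formaldehyde, proximity-ligated (BsaI/T4 ligase, 1 h, 37 °C), PCR-amplified and sequenced on an Illumina NextSeq500. Binding signal is each 6-mer's read frequency for a factor divided by its frequency for the GST control.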
# [2] = molecular target: T2, ELK1 (Homo sapiens, UniProt P19419 1-428); conditions: protein: recombinant; tags: N-terminal GST; dsDNA, one strand shown
# T2 sequence: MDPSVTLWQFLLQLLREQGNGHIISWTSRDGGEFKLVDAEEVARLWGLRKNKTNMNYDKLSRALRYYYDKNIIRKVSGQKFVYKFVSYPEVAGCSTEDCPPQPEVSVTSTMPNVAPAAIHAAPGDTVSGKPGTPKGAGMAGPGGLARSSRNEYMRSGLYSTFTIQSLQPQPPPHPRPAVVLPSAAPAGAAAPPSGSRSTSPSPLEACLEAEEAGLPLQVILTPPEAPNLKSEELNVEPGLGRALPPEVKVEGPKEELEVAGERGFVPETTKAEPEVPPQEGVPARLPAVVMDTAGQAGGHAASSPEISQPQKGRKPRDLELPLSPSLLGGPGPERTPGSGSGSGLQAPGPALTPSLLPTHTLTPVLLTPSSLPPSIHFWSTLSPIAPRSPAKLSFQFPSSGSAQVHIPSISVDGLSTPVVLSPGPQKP
# Method in brief: as §1
# [3] = molecular target: T3, GABPA (Homo sapiens, UniProt Q06546 1-454); conditions: protein: recombinant; tags: N-terminal GST; dsDNA, one strand shown
# T3 sequence: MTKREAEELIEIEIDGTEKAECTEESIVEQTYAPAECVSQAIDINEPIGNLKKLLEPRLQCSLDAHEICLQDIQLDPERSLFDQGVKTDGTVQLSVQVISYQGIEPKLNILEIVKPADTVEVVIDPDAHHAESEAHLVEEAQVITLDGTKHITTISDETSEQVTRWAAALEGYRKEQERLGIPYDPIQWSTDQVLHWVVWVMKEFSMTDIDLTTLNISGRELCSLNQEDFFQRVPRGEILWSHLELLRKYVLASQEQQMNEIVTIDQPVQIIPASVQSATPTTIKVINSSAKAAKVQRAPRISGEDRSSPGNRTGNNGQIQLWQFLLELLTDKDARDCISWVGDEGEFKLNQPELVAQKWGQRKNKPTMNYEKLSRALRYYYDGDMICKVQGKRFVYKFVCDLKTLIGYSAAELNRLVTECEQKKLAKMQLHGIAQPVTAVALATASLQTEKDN
# Method in brief: as §1
# [4] = molecular target: T4, ERG (Homo sapiens, UniProt P11308 1-479); conditions: protein: recombinant; tags: N-terminal GST; dsDNA, one strand shown
# T4 sequence: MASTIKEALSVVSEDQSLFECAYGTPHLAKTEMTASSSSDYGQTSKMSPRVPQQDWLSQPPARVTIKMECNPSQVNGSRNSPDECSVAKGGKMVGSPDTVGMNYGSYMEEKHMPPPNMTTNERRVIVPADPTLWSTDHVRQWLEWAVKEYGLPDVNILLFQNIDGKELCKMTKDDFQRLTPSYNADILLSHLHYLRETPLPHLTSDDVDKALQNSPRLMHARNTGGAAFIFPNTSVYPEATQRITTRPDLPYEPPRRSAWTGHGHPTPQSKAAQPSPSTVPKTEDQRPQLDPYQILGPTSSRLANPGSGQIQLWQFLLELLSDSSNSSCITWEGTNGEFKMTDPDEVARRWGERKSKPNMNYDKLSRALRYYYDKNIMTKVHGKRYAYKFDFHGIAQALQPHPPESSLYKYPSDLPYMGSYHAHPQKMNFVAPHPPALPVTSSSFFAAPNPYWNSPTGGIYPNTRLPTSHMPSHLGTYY
# Method in brief: as §1
# [5] = molecular target: ELF1 (Homo sapiens, UniProt P32519 1-619); conditions: protein: recombinant; tags: N-terminal GST; dsDNA, one strand shown
# Sequence of ELF1 (P32519 whole entry): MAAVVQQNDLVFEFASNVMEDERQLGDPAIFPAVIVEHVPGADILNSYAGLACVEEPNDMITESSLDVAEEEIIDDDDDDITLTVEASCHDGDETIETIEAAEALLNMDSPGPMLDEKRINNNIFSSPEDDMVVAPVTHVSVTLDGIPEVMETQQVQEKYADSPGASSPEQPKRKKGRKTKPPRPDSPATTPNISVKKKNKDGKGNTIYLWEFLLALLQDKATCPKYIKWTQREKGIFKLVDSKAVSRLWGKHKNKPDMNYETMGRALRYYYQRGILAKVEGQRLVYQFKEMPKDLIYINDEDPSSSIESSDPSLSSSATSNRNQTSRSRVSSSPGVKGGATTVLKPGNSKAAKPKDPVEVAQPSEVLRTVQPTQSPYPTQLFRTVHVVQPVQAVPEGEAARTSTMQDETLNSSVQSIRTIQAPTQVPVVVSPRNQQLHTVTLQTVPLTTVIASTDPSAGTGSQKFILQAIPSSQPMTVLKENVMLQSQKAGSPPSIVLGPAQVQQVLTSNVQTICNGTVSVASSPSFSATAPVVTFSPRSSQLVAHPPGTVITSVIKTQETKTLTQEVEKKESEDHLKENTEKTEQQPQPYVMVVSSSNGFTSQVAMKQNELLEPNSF
# Method in brief: as §1
# [6] = molecular target: T5, EHF (Homo sapiens, UniProt Q9NZC4 1-300); conditions: protein: recombinant; tags: N-terminal GST; dsDNA, one strand shown
# T5 sequence: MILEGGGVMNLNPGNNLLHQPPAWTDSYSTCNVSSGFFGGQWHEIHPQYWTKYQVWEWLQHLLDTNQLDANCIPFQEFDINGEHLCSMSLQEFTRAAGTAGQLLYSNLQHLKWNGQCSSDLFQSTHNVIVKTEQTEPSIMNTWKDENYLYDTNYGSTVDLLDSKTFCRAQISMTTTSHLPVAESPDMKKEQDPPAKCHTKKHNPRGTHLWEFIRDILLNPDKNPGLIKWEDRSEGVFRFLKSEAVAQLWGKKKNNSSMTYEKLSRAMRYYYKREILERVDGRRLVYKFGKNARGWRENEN
# Method in brief: as §1
# [7] = molecular target: SPI1 (Homo sapiens, UniProt P17947 1-270); conditions: protein: recombinant; tags: N-terminal GST; dsDNA, one strand shown
# Method in brief: as §1
# [8] = molecular target: SPIB (Homo sapiens, UniProt Q01892 1-262); conditions: protein: recombinant; tags: N-terminal GST; dsDNA, one strand shown
# Sequence of SPIB (Q01892 whole entry): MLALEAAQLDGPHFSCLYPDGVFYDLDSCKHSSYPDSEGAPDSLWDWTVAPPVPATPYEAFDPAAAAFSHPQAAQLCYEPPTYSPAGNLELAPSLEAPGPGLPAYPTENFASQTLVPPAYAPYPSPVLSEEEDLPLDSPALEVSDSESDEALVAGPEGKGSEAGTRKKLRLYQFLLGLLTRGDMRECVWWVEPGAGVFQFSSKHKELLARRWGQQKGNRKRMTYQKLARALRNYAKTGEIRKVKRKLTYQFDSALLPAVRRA
# Method in brief: as §1
# [9] = molecular target: T6, ELK3 (Homo sapiens, UniProt P41970 1-407); conditions: protein: recombinant; tags: N-terminal GST; dsDNA, one strand shown
# T6 sequence: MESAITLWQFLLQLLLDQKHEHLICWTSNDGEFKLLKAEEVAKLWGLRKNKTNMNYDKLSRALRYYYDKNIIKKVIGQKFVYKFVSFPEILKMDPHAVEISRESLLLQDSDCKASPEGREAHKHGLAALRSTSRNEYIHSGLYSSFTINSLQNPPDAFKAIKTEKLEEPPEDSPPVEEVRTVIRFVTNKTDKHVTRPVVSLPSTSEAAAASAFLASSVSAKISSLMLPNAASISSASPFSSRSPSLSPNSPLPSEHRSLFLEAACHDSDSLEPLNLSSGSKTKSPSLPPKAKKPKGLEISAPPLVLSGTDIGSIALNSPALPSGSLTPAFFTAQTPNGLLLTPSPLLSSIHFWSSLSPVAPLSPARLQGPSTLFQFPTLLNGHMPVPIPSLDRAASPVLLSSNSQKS
# Method in brief: as §1
# [10] = molecular target: T7, FEV (Homo sapiens, UniProt Q99581 1-238); conditions: protein: recombinant; tags: N-terminal GST; dsDNA, one strand shown
# T7 sequence: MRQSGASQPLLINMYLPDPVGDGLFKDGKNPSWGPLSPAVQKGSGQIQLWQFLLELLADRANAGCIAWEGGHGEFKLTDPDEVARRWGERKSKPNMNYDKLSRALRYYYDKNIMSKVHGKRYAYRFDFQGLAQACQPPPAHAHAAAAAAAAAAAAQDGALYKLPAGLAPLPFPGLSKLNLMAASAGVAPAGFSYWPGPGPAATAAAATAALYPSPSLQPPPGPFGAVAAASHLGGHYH
# Method in brief: as §1
# [11] = molecular target: ETV5 (Homo sapiens, UniProt P41161 1-510); conditions: protein: recombinant; tags: N-terminal GST; dsDNA, one strand shown
# Sequence of ETV5 (P41161 whole entry): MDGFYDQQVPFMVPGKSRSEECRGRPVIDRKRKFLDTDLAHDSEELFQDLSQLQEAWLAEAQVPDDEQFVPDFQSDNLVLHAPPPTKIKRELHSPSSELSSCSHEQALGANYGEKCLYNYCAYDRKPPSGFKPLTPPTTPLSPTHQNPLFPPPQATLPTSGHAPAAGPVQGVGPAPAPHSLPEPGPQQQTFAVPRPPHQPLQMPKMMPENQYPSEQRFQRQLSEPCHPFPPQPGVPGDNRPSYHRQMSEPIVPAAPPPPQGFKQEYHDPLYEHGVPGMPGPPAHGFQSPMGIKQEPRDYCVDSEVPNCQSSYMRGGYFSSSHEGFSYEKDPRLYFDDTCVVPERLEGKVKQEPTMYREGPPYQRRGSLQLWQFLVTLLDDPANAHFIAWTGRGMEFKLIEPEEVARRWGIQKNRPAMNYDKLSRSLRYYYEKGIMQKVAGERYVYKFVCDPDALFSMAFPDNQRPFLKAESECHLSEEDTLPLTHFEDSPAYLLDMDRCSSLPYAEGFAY
# Method in brief: as §1
# [12] = molecular target: HSF1 (Homo sapiens, UniProt Q00613 1-529); conditions: protein: recombinant; tags: N-terminal GST; chain copies: 3; dsDNA, one strand shown
# Sequence of HSF1 (Q00613 whole entry): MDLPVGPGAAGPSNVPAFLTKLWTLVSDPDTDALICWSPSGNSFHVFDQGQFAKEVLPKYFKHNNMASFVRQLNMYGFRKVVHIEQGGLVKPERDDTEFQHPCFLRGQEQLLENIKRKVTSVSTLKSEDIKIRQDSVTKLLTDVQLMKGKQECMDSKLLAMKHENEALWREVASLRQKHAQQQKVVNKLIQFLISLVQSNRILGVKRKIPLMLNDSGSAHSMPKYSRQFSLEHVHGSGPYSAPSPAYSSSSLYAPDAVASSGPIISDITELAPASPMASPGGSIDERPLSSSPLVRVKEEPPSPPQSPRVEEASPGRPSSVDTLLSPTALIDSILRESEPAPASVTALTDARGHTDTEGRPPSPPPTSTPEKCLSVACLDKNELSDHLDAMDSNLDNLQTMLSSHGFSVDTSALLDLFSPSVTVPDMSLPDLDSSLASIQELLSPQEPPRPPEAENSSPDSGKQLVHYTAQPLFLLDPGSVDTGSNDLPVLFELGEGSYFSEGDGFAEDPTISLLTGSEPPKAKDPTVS
# Method in brief: as §1
# [13] = molecular target: T8, SPIC (Homo sapiens, UniProt Q8N5J4 1-248); conditions: protein: recombinant; tags: N-terminal GST; dsDNA, one strand shown
# T8 sequence: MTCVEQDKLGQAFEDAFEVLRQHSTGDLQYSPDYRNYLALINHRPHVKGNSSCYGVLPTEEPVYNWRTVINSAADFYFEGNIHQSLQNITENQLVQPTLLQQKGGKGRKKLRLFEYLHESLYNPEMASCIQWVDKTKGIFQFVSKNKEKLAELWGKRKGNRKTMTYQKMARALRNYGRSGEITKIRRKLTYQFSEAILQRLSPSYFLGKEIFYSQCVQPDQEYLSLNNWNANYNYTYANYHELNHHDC
# Method in brief: as §1
# [14] = molecular target: ELF4 (Homo sapiens, UniProt Q99607 1-663); conditions: protein: recombinant; tags: N-terminal GST; dsDNA, one strand shown
# Sequence of ELF4 (Q99607 whole entry): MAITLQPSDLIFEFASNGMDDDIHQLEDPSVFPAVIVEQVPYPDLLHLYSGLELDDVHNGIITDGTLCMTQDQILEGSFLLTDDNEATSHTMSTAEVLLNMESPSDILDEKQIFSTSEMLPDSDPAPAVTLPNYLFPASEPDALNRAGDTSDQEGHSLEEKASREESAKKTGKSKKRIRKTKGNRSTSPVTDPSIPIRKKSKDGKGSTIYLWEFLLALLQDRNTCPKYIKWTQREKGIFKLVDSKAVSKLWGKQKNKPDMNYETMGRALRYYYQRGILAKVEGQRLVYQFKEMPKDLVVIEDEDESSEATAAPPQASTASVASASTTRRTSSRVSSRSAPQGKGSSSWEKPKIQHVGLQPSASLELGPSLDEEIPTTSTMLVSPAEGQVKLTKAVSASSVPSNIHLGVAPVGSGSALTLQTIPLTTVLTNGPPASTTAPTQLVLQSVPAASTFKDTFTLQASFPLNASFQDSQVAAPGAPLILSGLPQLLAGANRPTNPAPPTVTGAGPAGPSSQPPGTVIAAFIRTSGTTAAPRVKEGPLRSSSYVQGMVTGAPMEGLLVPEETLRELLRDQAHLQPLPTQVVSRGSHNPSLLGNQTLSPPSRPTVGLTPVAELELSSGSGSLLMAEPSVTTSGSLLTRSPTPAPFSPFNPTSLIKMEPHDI
# Method in brief: as §1
# [15] = molecular target: T9, ELK4 (Homo sapiens, UniProt P28324-2 1-405); conditions: protein: recombinant; tags: N-terminal GST; dsDNA, one strand shown
# T9 sequence: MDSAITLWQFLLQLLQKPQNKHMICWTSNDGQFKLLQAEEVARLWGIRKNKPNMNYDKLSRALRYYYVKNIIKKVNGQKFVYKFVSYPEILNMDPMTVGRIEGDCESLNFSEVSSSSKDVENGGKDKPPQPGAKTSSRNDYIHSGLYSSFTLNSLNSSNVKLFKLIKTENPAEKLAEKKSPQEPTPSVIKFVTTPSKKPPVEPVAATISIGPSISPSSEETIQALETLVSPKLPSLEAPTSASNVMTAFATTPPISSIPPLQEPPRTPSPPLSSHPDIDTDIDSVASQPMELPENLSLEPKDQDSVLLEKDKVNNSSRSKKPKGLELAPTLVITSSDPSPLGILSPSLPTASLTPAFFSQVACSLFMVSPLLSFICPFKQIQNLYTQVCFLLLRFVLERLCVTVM
# Method in brief: as §1
# [16] = molecular target: T10, ETV2 (Homo sapiens, UniProt O00321 1-342); conditions: protein: recombinant; tags: N-terminal GST; dsDNA, one strand shown
# T10 sequence: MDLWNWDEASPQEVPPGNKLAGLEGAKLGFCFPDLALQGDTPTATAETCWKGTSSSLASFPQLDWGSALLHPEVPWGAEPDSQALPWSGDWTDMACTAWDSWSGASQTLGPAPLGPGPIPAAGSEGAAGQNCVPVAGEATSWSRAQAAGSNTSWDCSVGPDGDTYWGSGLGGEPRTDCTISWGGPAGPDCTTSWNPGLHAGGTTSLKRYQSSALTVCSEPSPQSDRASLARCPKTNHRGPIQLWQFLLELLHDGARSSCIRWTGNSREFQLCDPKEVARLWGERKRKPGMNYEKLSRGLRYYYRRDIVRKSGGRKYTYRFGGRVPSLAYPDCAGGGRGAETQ
# Method in brief: as §1
# [17] = molecular target: T11, ELF3 (Homo sapiens, UniProt P78545 1-371); conditions: protein: recombinant; tags: N-terminal GST; dsDNA, one strand shown
# T11 sequence: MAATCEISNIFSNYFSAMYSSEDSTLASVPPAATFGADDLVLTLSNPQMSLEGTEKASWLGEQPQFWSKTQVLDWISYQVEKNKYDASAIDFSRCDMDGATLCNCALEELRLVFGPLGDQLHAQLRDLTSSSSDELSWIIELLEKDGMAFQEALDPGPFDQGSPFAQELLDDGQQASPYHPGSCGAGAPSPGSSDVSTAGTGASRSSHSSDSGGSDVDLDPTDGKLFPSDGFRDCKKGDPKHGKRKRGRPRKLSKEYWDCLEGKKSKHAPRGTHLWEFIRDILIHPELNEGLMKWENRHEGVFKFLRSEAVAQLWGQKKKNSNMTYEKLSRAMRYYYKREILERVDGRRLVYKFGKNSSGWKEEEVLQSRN
# Method in brief: as §1
# [18] = molecular target: CRX (Homo sapiens, UniProt O43186 1-299); conditions: protein: recombinant; tags: N-terminal GST; dsDNA, one strand shown
# Sequence of CRX (O43186 whole entry): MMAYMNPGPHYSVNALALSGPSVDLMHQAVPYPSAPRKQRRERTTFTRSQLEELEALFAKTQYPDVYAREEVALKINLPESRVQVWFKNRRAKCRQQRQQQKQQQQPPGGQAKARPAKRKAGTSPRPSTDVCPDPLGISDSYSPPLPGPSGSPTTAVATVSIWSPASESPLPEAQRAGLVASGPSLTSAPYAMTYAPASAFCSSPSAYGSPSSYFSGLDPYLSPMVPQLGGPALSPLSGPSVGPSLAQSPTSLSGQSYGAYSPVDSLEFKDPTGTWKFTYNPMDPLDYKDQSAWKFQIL
# Method in brief: as §1
# [19] = molecular target: ETV1 (Homo sapiens, UniProt P50549 1-477); conditions: protein: recombinant; tags: N-terminal GST; dsDNA, one strand shown
# Sequence of ETV1 (P50549 whole entry): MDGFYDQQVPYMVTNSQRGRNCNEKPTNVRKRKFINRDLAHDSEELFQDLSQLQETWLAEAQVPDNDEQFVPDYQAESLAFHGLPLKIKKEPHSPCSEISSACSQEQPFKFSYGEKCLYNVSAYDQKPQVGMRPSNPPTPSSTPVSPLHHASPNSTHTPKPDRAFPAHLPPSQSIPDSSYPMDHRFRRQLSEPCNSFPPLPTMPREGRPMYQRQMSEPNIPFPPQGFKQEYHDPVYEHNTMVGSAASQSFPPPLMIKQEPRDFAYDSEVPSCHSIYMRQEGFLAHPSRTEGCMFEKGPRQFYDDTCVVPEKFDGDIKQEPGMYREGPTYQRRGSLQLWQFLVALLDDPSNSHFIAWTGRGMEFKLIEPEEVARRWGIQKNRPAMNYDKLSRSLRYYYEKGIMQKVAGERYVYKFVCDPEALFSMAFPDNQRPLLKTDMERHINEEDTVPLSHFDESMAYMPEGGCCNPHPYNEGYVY
# Method in brief: as §1
sequence,measurement,setting,value
AATATG,binding signal,[1],"1.12 fold enrichment (6-mer frequency, TF over GST control)"
same,binding signal,[2],"1.13 fold enrichment (6-mer frequency, TF over GST control)"
same,binding signal,[3],"1.15 fold enrichment (6-mer frequency, TF over GST control)"
same,binding signal,[4],"1.15 fold enrichment (6-mer frequency, TF over GST control)"
same,binding signal,[5],"1.17 fold enrichment (6-mer frequency, TF over GST control)"
same,binding signal,[6],"1.09 fold enrichment (6-mer frequency, TF over GST control)"
same,binding signal,[7],"1.15 fold enrichment (6-mer frequency, TF over GST control)"
same,binding signal,[8],"1.19 fold enrichment (6-mer frequency, TF over GST control)"
same,binding signal,[9],"1.19 fold enrichment (6-mer frequency, TF over GST control)"
same,binding signal,[10],"1.12 fold enrichment (6-mer frequency, TF over GST control)"
same,binding signal,[11],"1.2 fold enrichment (6-mer frequency, TF over GST control)"
same,binding signal,[12],"1.12 fold enrichment (6-mer frequency, TF over GST control)"
same,binding signal,[13],"1.28 fold enrichment (6-mer frequency, TF over GST control)"
same,binding signal,[14],"1.16 fold enrichment (6-mer frequency, TF over GST control)"
same,binding signal,[15],"1.18 fold enrichment (6-mer frequency, TF over GST control)"
same,binding signal,[16],"1.07 fold enrichment (6-mer frequency, TF over GST control)"
same,binding signal,[17],"1.21 fold enrichment (6-mer frequency, TF over GST control)"
same,binding signal,[18],"1.1 fold enrichment (6-mer frequency, TF over GST control)"
same,binding signal,[19],"1.13 fold enrichment (6-mer frequency, TF over GST control)"
